These results are taken from PubChem BioAssay AID1851 (National Center for Advancing Translational Sciences (NCATS), 2009).

“And” between values parts separate entries of the source, which are not always exact repeats. Equal values may be shown once. Hit rate of the full screen: of about 16,000 compounds, about 2,600 (16%) were called active. Inconclusive results (about 20%) are left out. Calls come from the whole dose curve; as a rule, active = well fitted curve in the direction sought with a large enough effect; inconclusive = small, poorly fitted or top-dose-only effect, or effect the other way; inactive = no such curve, though single readings can be large or run the other way. Many of the other results were omitted from the sample, so actives are more common in it than they were.
% is set by controls: 0 for no effect and ±100 for the full control effect.

The target in this assay is Cytochrome P450 2D6 (Homo sapiens) (UniProt P10635). The assay is described as follows: Cytochrome panel assay with activity outcomes. The note with it: recombinant CYP, pro-luciferin dealkylation, luminescence, p450-cyp2d6; series mostly up to 57.1 µM.
Chain of Cytochrome P450 2D6 (Homo sapiens) (P10635 whole entry, looked up): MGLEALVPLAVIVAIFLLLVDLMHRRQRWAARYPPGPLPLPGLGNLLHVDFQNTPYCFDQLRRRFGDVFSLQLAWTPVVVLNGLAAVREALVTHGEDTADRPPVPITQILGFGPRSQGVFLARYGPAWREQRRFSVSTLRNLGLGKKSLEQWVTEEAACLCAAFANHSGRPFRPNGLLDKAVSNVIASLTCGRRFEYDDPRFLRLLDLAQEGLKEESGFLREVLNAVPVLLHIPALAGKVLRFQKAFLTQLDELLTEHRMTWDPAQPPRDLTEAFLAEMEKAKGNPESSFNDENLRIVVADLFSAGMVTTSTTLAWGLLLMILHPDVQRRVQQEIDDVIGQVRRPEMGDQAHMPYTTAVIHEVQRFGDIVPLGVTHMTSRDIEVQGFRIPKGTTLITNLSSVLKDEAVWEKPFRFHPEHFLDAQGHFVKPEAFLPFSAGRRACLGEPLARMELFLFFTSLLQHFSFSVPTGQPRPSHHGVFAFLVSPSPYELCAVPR
For `CN(C)[C@@H]1C(=O)C(C(N)=O)=C(O)[C@]2(O)C(=O)C3=C(O)c4c(O)cccc4[C@](C)(O)[C@H]3C[C@@H]12`, the activity, negative = inhibition was -6.07% [at 11.4 µM] (inactive).
By AC50 is commonly meant the concentration giving half of the maximal activity seen. For `C[C@@H](Cc1ccc(OCC(=O)O)cc1)NC[C@H](O)c1cccc(Cl)c1`, the AC50 was 25.1 µM (active).
For the compound `C=C(C)[C@H]1CC[C@]2(CO)CC[C@]3(C)[C@@H](CC[C@H]4[C@@]5(C)CC[C@@H](O)C(C)(C)[C@@H]5CC[C@@]43C)[C@H]12`, the activity, negative = inhibition is -7.87% [at 25.6 µM] (inactive).
Same read-out and setting: the value for `Nc1nc(N)c(N=Nc2ccc([As](=O)(O)O)c(O)c2)c(N)n1` was 12.7% [at 11.4 µM] (inactive).
With `C(#CCN1CCCC1)CN1CCCC1`, the AC50 entry was “inactive”.
As for `O=C1CN=C(c2cccs2)c2c(sc3c2CCCC3)N1`, the AC50 is 1 µM (active).
For the compound `COc1ccc(C(=O)O[C@H]2CC[C@@]3(C)[C@H]4CC[C@H]5[C@]3(C[C@]3(O)[C@H]6CN7C[C@H](C)CC[C@H]7[C@](C)(O)[C@]6(O)[C@H](O)C[C@]53O)O[C@]24O)cc1OC`, the activity, negative = inhibition was 13.4% [at 11.4 µM] (inactive).
On to `N[C@@H](Cc1ccccc1)P(=O)(O)O`, for which the activity, negative = inhibition is -3.26% [at 11.4 µM] (inactive).
Consider `CC(C)Oc1cccnc1N(C)C1CCN(Cc2ccccc2)CC1`, for which the AC50 was 7.94 µM (active).
The same measure, in the same setting: the value for `CCN1C[C@]2(COC(=O)c3ccccc3N3C(=O)C[C@H](C)C3=O)CC[C@H](OC)[C@@]34[C@@H]5C[C@H]6[C@H](OC)[C@H]5[C@](O)(C[C@@H]6OC)[C@@](O)([C@@H](OC)[C@@H]23)[C@@H]14` was “inactive”; that for `CN1[C@H]2CC(=O)C[C@@H]1[C@@H](O)C2` was “inactive”.
In the case of `CCNC(C)(C)[C@@H](SS)c1ccc(Br)cc1`, the AC50 is 2 µM (active).
The same measure, in the same setting: with `NC(=O)c1cc(N2CC2)c([N+](=O)[O-])cc1[N+](=O)[O-]` the entry was “inactive”; with `C/C=C1\C[C@H](C)[C@@](O)(CO)C(=O)OCC2=CCN3CC[C@@H](OC1=O)[C@@H]23`, “inactive”; with `C[C@H]1CC[C@@]2(NC1)O[C@@H]1C[C@H]3[C@@H]4CC=C5C[C@@H](O)CC[C@]5(C)[C@@H]4CC[C@]3(C)[C@@H]1[C@@H]2C`, “inactive”.
With `Cc1ncc([N+](=O)[O-])n1CCN=[N+]=[N-]`, the activity, negative = inhibition is 0.431% [at 11.4 µM] (inactive).
As for `CS(=N)(=O)CC[C@@H](N)C(=O)O` (some centres undefined), the AC50 entry was “inactive”.
Take `Cc1ccc(S(=O)ON2CCC(C(=O)O)(c3ccccc3)CC2)cc1` (centres undefined): the activity, negative = inhibition was 20.9% [at 11.4 µM] (inactive).
For the compound `Cc1ccc2cc3cc(C(=O)N4CCC5(CC4)OCCO5)oc3nc2c1`, the AC50 entry was “inactive”.
Turning to `c1ccc(N2CCCC3(CCNCC3)C2)cc1`, the AC50 is 7.94 µM (active).
Take `CCC1=C(C[C@H]2NCCc3ccccc32)C[C@@H]2c3cc(OC)c(OC)cc3CCN2C1`: the AC50 was 2.51 µM (active).
The same measure, in the same setting: with `CC(C)Oc1cc(-n2c(=S)[nH]c3ccccc3c2=O)c(Cl)cc1Cl` the entry was “inactive”; with `CCS(=O)(=O)Nc1cccc(C(=C2CCCCC2)c2cnc[nH]2)c1`, 7.94 µM (active); with `NCC#Cc1ccccc1`, “inactive”.
Take `CCNC[C@H](O)c1cccc(O)c1`: the AC50 entry was “inactive”.
For `C[C@]12CC[C@H](O)C[C@@H]1CC[C@H]1[C@H]2CC[C@]2(C)[C@H](C(=O)CO)CC[C@@H]12`, the AC50 result is “inactive”.
The same measure, in the same setting: the value for `O=C1NC(=O)N(CCNc2ncc(C(F)(F)F)cc2Cl)C(=O)C1/C=N/OCc1c(F)cccc1Cl` (centres undefined) was “inactive”; that for `C[C@H](N)Cc1c[nH]c2ccc(OCc3cccs3)cc12` was 0.794 µM (active).
On the same count and under the same terms, with `CCOc1ccc(C2C(C#N)=C(N)Oc3c2c(=O)oc2ccccc32)cc1` (centres undefined) the entry was “inactive”.
On the same count and under the same terms, the value for `C/C(=C\c1ccc(N(C)C)cc1)[N+](=O)[O-]` was “inactive”; that for `O=C(O)Cc1cccnc1C(=O)O` was “inactive”; that for `CC[C@H](C(=O)[C@H](C)[C@H](O)[C@H](C)CCc1ccc(C)c(O)c1C(=O)O)[C@H]1O[C@](CC)([C@@H]2CC[C@@](O)(CC)[C@H](C)O2)C[C@H]1C` was “inactive”.
`C[C@H](Br)C(=O)c1ccc2cc(Br)c3ccccc3c2c1`: the activity, negative = inhibition was 8.29% [at 11.4 µM] (inactive).
Regarding `N[C@H](CCCCCP(=O)(O)O)C(=O)O`, the AC50 entry is “inactive”.
On the same count and under the same terms, the value for `CNCCCc1ccccc1` was “inactive”; that for `Cc1ncsc1CCCl` was 12.6 µM (active); that for `CCN1C[C@@]2(COC)CC[C@H](OC)[C@]34[C@@H]1[C@]1(OCO[C@@]15C[C@@H](OC)C1C[C@H]3[C@H]5[C@@H]1OC)[C@H](O)[C@@H]24` was “inactive”.
The same measure, in the same setting: with `Cc1ccc2c(c1)N(CCC(=O)N1CCC3(CC1)OCCO3)C(=O)C(C)O2` (centres undefined) the entry was “inactive”.
Still for that read-out and setting: the value for `Clc1cc(I)cc(Cl)c1NC1=NCCN1` was 3.98 µM (active); that for `NCCc1c[nH]c2ccc(C(N)=O)cc12` was “inactive”; that for `c1ccc(CN2CCN(Cc3ccc4c(c3)OCCO4)CC2)cc1` was 12.6 µM (active).
`O=C(O)CS(=O)(=O)C(c1ccccc1)c1ccccc1`: the activity, negative = inhibition is 8.36% [at 11.4 µM] (inactive).
Take `C=C1[C@@H]2CC[C@H]3[C@@]4(C)C[C@@H](O[C@@H]5O[C@H](CO)[C@H](OS(=O)(=O)O)[C@@H](OS(=O)(=O)O)[C@@H]5OC(=O)CC(C)C)C[C@@H](C(=O)O)[C@H]4CC[C@@]3(C2)[C@H]1O`: the AC50 entry was “inactive”.
For `C=C1[C@@H]2C[C@@]3([C@H]1O)[C@H]1C[C@@H]4[C@@]5(C)CC[C@H](O)[C@]4([C@H]1N(CC)C5)[C@H]3C[C@H]2O`, the AC50 result is “inactive”.
The same measure, in the same setting: with `C[C@@]12CC[C@H]3[C@@H](CC[C@@H]4C[C@H]5S[C@H]5C[C@]43C)[C@H]1CC[C@H]2O` the entry was “inactive”.
For the compound `O=C1C2CCN(CC2)C1(CO)CO`, the AC50 entry was “inactive”.
As for `C[C@@H]1O[C@H](O[C@@H]2CC[C@@]3(C=O)[C@H]4CC[C@@]5(C)[C@@H](C6=CC(=O)OC6)CC[C@@]5(O)[C@@H]4CC[C@]3(O)C2)C[C@H](O)[C@@H]1O`, the AC50 result was “inactive”.
The same measure, in the same setting: with `O=C(c1ccccc1F)c1cn(Cc2ccccc2)c2ccccc12` the entry was “inactive”.
Still for that read-out and setting: the value for `CC(=O)NBr` was “inactive”.
Take `O=C1C[C@@H](c2ccc(O)cc2)Oc2cc(O)cc(O)c21`: the AC50 entry was “inactive”.
The same measure, in the same setting: the value for `CCCN[C@@H]1CCc2c(OC)cccc2[C@@H]1C` was 0.251 µM (active); that for `O=C(CNS(=O)(=O)c1cccs1)N1CCC2(CC1)OCCO2` was “inactive”; that for `CCCCC/C=C\C/C=C\C/C=C\C/C=C\CCCC(=O)Nc1ccc(O)cc1` was “inactive”.
On the same count and under the same terms, the value for `NC[C@H](O)c1cc(O)c(O)cc1F` was “inactive”.
Still for that read-out and setting: with `O=C(O)[C@H]1CCN1` the entry was “inactive”.
As for `C=CCN1C[C@H](C)N([C@H](c2ccc(C(=O)N(CC)CC)cc2)c2cccc(OC)c2)C[C@H]1C`, the AC50 was 1.58 µM (active).
Take `N#CCCCC[N+]12CN3CN(CN(C3)C1)C2`: the activity, negative = inhibition is 1.51% [at 11.4 µM] (inactive).
`COCOc1ccc(Br)cc1C(=O)/C=C\c1ccc2c(c1)OCO2`: the AC50 was 3.16 µM (active).
For the compound `O=c1c(O)c(-c2ccc(O)c(O)c2)oc2cc(O)cc(O)c12`, the AC50 entry is “inactive”.
The same measure, in the same setting: the value for `Cc1nc(N)sc1CCN` was “inactive”; that for `C[C@@H]1Cc2cc3c(cc2C(c2ccc(N)cc2)=NN1)OCO3` was 31.6 µM (active).
The same measure, in the same setting: the value for `CCCC(CCC)C(=O)O` was “inactive”.
`CCN(CC)CCn1ncc2c(N)ncnc21`: the activity, negative = inhibition was 4.3% [at 11.4 µM] (inactive).
Turning to `CC(C)CNCCc1ccccn1`, the activity, negative = inhibition was -13.8% [at 11.4 µM] (inactive).
As for `CCCn1c(C)c(C(=O)c2ccc3ccccc3c2)c2ccccc21`, the AC50 entry is “inactive”.
The same measure, in the same setting: the value for `CC[C@@H]1CN2CCc3cc(OC)c(OC)cc3[C@H]2C[C@@H]1C[C@@H]1NCCc2cc(OC)c(OC)cc21` was “inactive”.
On the same count and under the same terms, with `CN(C)Cc1c[nH]c2ccccc12` the figure was 0.158 µM (active); with `CCC(COC(=O)NC)NC(=O)Oc1ccccc1` (centres undefined), “inactive”.
As for `CC(C)C[C@H]1C(=O)N2CCC[C@@H]2[C@@]2(O)O[C@](NC(=O)[C@@H]3C=C4c5cccc6[nH]cc(c56)C[C@@H]4N(C)C3)(C(C)C)C(=O)N12`, the activity, negative = inhibition is -5.32% [at 25.6 µM] (inactive).
On to `COc1cc2c(cc1OC)[C@H](C)NCC2`, for which the AC50 entry is “inactive”.
On the same count and under the same terms, the value for `N=C1c2ccccc2CN1NC(=O)c1ccc(F)cc1` was 1.26 µM (active); that for `NCC1(CC(=O)O)CCCCC1` was “inactive”; that for `Clc1ccc([C@@H](OCCN2CCCCC2)c2ccccc2)cc1` was 0.0158 µM (active).
On the same count and under the same terms, with `N#CCCN` the entry was “inactive”.
Still for that read-out and setting: the value for `CN1[C@@H]2CC[C@H]1CC(O)C2` (some centres undefined) was “inactive”.
In the case of `NS(=O)(=O)C[C-]1C=C[CH]([Sb-]([Cl])([Cl])([Cl])([Cl])[Cl])C=C1.c1ccncc1` (centres undefined), the activity, negative = inhibition is 7.69% [at 11.4 µM] (inactive).
Regarding `C[C@H]1CC[C@@]2(NC1)O[C@@H]1C[C@@H]3[C@@H]4CC=C5C[C@@H](O)CC[C@]5(C)[C@@H]4CC[C@]3(C)[C@H]1[C@@H]2C`, the activity, negative = inhibition is 7.13% [at 11.4 µM] (inactive).
Consider `O=C(COc1ccc2ccccc2c1)N1CCN(CC2CC3C=CC2C3)CC1` (centres undefined), for which the AC50 is 5.01 µM (active).
The same measure, in the same setting: the value for `N[C@@H](Cn1ccc(=O)n(Cc2ccc(C(=O)O)cc2)c1=O)C(=O)O` was “inactive”; that for `CC(=O)O[C@H]1C[C@@H](O[C@@H]2[C@H](C)O[C@H](O[C@@H]3[C@H](C)O[C@H](O[C@@H]4CC[C@@]5(C)[C@@H](CC[C@]6(C)[C@]5(C)C[C@H](O)[C@]5(C)[C@@H](C7=CC(=O)OC7)CC[C@@]56O)C4)C[C@@H]3O)C[C@@H]2O)O[C@@H](C)[C@H]1O[C@H]1O[C@@H](CO)[C@@H](O)[C@@H](O)[C@@H]1O` was “inactive”.
Still for that read-out and setting: the value for `Cc1cc(C)cc(NC(=S)NC2CC3CCC(C2)N3Cc2ccco2)c1` (centres undefined) was 17.8 µM (active); that for `N[C@H](Cc1ccc(N(CCCl)CCCl)cc1)C(=O)O` was “inactive”; that for `CN1CCN(c2ccc3ccccc3n2)CC1` was “inactive”.
On the same count and under the same terms, the value for `C=CCO[C@@H](Cn1ccnc1)c1ccc(Cl)cc1Cl` was 5.01 µM (active).
Regarding `NC(N)=NC(=O)c1nc(Cl)c(N)nc1N`, the AC50 entry was “inactive”.
Same read-out and setting: the value for `CN(N=O)C(=O)N[C@H]1[C@@H](O)[C@H](O)[C@H](CO)O[C@@H]1O` was “inactive”.
Same read-out and setting: with `CNCCc1cnc[nH]1` the entry was “inactive”.
Same read-out and setting: the value for `O=c1cccc2n1CC1CNC[C@H]2C1` was “inactive”.
As for `c1ccc(C2CC2)c(OCC2=NCCN2)c1`, the AC50 is 25.1 µM (active) and 5.01 µM (active).
The same measure, in the same setting: the value for `COc1ccc2c(c1)[C@]13CCCC[C@@H]1[C@H](C2)NCC3` was 6.31 µM (active).
In the case of `CC(C)(c1ccc(OC[C@@H]2CO2)cc1)c1ccc(OC[C@H]2CO2)cc1`, the AC50 result was “inactive”.
In the case of `Cc1nccc2c1[nH]c1ccccc12`, the AC50 is 10 µM (active).
Turning to `CC(=O)OCC(=O)[C@@H]1CC[C@H]2[C@H]3CC[C@H]4C[C@@H](O)CC[C@]4(C)[C@@H]3C(=O)C[C@@]12C`, the AC50 entry was “inactive”.
Same read-out and setting: with `Cc1ccc2c(c1)C1CN(C)CCC1N2C(=O)Nc1cccc(Cl)c1` (centres undefined) the figure was 1 µM (active).
`c1ccc(CCN2CCOCC2)nc1`: the activity, negative = inhibition is 13.9% [at 11.4 µM] (inactive).
Turning to `O=C(c1ccncc1)N1CCC2(CC1)CN(Cc1ccccc1)C2`, the AC50 is 6.31 µM (active).
Take `OC(Cn1c2ccccc2c2ccccc21)C[n+]1ccccc1` (centres undefined): the AC50 is 0.0126 µM (active).
As to `CCCC[N+]12CCC(CC1)C(C(=O)c1cccs1)C2` (centres undefined), the AC50 was 0.282 µM (active).
Still for that read-out and setting: with `CN1CCc2cc(O)cc3c2[C@H]1Cc1ccc(O)c(O)c1-3` the entry was “inactive”.
